Test results as given in PubChem BioAssay (NCATS).
Records with an inconclusive call do not appear. Values without a mark were called inactive. Activity calls are given as the source filed them. Calls come from the whole dose curve; as a rule, active = well fitted activation curve with a large enough effect; inconclusive = small, poorly fitted or top-dose-only effect; inactive = no such curve, though single readings can be large or run the other way.

These compounds were tested against Cellular tumor antigen p53 (Homo sapiens) (UniProt P04637) (assay: Primary qHTS for small molecule compounds that upregulate eGFP-tagged delta133p53alpha (in N-terminal) cells. (AID 2060322; note: nearly all actives have a fitted effect of over 75% in size;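 for activation: series mostly up to about 56 µM; 0% = DMSO vehicle and 100% = reference activator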)). Conditions: NCI-H358 eGFP-delta133p53alpha fluorescence, 24 h; activation: active compounds read high.
Cellular tumor antigen p53 (Homo sapiens), sequence (P04637 whole entry, looked up): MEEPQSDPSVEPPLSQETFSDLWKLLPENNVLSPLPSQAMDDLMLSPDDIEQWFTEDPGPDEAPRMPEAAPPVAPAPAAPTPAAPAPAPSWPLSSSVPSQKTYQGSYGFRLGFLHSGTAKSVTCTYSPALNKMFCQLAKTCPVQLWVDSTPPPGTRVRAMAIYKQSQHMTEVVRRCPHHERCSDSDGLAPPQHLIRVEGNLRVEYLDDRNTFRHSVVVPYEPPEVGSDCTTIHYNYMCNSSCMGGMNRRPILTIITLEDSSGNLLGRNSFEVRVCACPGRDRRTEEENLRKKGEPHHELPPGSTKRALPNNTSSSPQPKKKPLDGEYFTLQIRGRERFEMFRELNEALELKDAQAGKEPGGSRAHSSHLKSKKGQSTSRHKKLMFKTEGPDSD
Procedure, shortened: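 NCI-H358 cells pre-induced 24 h with 10 ng/ml doxycycline for eGFP-delta133p53alpha, plated dox-free and exposed 24 h at 37C to titrated compounds. Fixed, Hoechst-stained; gated GFP peak intensity by laser scanning cytometry, normalized to DMSO (0%) and 57.5 uM 5-azacytidine (100%).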
Potency is the fitted concentration of half-maximal effect.

**Q.** Which activation does the source give for CC1=C[C@H]2[C@@H](CC1=O)[C@H](C)C[C@H](O)[C@H]2C(C)C here?
**A.** 10.7%

**Q.** How did the activation turn out when COc1cc(C2c3cc(O)c(OC)cc3CC(CO)C2CO)ccc1O (stereo not given) was run?
**A.** 8.93%

**Q.** C/C1=C\CC[C@H](C)CCO[C@@H]2O[C@H](CO[C@@H]3OC[C@](O)(COC1=O)[C@H]3O)[C@@H](O)[C@H](O)[C@H]2O was tested. Which activation did it give?
**A.** 18.8%

**Q.** CC(=O)O[C@@H]1[C@H](OC(C)=O)C[C@@]2(C)C(CC[C@@H](C)[C@]23Cc2c(O)cc4c(c2O3)CN([C@@H](CCC(=O)O)C(=O)O)C4=O)C1(C)C (stereo not given in full) was tested. Which activation did it give?
**A.** -9.92%

**Q.** Which activation does the source give for COc1cc(/C=C/C(=O)OC2CC3CCC2(C)C3(C)C)ccc1O (stereo not given) here?
**A.** -14.5%

**Q.** Which activation does the source give for CC1=CC(=O)CC(C)(C)C1/C=C/C(C)OC1OC(COC2OCC(O)C(O)C2O)C(O)C(O)C1O (stereo not given) here?
**A.** 8.93%

**Q.** For CC1(C)CC[C@]2(C(=O)O[C@@H]3O[C@H](CO[C@@H]4O[C@H](CO)[C@@H](O)[C@H](O)[C@H]4O[C@@H]4O[C@H](CO)[C@H](O)[C@H](O)[C@H]4O)[C@@H](O)[C@H](O[C@@H]4O[C@H](CO)[C@@H](O)[C@H](O)[C@H]4O)[C@H]3O)CC[C@]3(C)C(=CCC4[C@@]5(C)CC[C@H](O[C@@H]6OC[C@@H](O)[C@H](O)[C@H]6O)[C@@](C)(C(=O)O)C5CC[C@]43C)[C@@H]2C1 (stereo not given in full), which activation is on record?
**A.** 1.53%

**Q.** How did the Potency turn out when COc1cc2c(cc1O)CC[C@H]1[C@@H]2CC[C@]2(C)[C@H](O)CC[C@@H]12 was run?
**A.** 1.51 µM (active)

**Q.** How did the activation turn out when CC1(C)CC[C@]2(C(=O)O[C@@H]3O[C@H](CO)[C@@H](O)[C@H](O)[C@H]3O)CC[C@]3(C)C(=CCC4[C@@]5(C)CC[C@H](O[C@@H]6O[C@H](C(=O)O)[C@@H](O)[C@H](O[C@@H]7O[C@H](CO)[C@H](O)[C@H](O)[C@H]7O)[C@H]6O)C(C)(C)C5CC[C@]43C)C2C1 (stereo not given in full) was run?
**A.** -9.92%

**Q.** With C/C1=C\C[C@]2(C)C(=O)C(O)=C([C@H](C)CO)[C@H]2C/C=C(\C)[C@@H](O)CC/C(C)=C/CC1 as the compound, how does the activation read?
**A.** -6.11%

**Q.** Which Potency does the source give for COC(=O)C1=CO[C@@H](O[C@@H]2O[C@H](CO)[C@@H](O)[C@H](O)[C@H]2O)[C@H]2[C@@H]1C=C[C@]21C=C([C@H](C)OC(=O)/C=C/c2ccc(O)cc2)C(=O)O1 here?
**A.** 2.51 µM (active)

**Q.** Which activation does the source give for CC[C@@H](C)[C@H]1C(=O)O[C@H](C(C)C)C(=O)N(C)[C@@H](C(C)C)C(=O)O[C@H](C(C)C)C(=O)N(C)[C@@H](C(C)C)C(=O)O[C@H](CC(C)C)C(=O)N1C here?
**A.** 22.3%

**Q.** Which Potency does the source give for C=C1C(=O)O[C@@H]2[C@H]1[C@H](O)C[C@]1(C)[C@@H](O)CC=C(C)[C@@H]21 here?
**A.** 15.1 µM (active)

**Q.** C=C(C(=O)OC)C1C(O)CC2(C)C(=O)CCC(O)(CO)C2C1O (stereo not given) was tested. Which activation did it give?
**A.** -14.3%

**Q.** How did the activation turn out when COc1ccc(C(=O)CC(=O)O)c2c1C=CC(C)(C)O2 was run?
**A.** 23.2%

**Q.** For C[C@]1(O)CC[C@@H]2C(C(=O)O)=CO[C@@H](O[C@@H]3O[C@H](CO)[C@@H](O)[C@H](O)[C@H]3O)[C@@H]21, which activation is on record?
**A.** -11.5%

**Q.** With CC1=CC(=O)CC(C)(C)C1CCC(C)O[C@@H]1O[C@H](CO)[C@@H](O)[C@H](O)[C@H]1O (stereo not given in full) as the compound, how does the activation read?
**A.** -3.57%

**Q.** With CC1(C)CC[C@]2(C(=O)O[C@@H]3O[C@H](CO)[C@@H](O)[C@H](O)[C@H]3O)CC[C@]3(C)C(=CCC4[C@@]5(C)CC[C@H](OC6OC(C(=O)O)C(OC7OC(CO)C(O)C(O)C7O)C(O)C6O)C(C)(C)C5CC[C@]43C)C2C1 (stereo not given in full) as the compound, how does the activation read?
**A.** -16.8%

**Q.** Which activation does the source give for C=C(CC/C=C(\C)C(=O)O)C1(O)CC=C(C)CC1 (stereo not given) here?
**A.** -21.4%

**Q.** How did the activation turn out when CC1(C)CC[C@]23CO[C@@]4(CCC5[C@@]6(C)CC[C@H](O[C@@H]7OC[C@H](O[C@@H]8O[C@H](CO)[C@@H](O)[C@H](O)[C@H]8O[C@@H]8OC[C@@H](O)[C@H](O)[C@H]8O)[C@H](O)[C@H]7O)[C@@](C)(CO)C6CC[C@@]5(C)[C@]4(C)CC2=O)[C@@H]3C1 (stereo not given in full) was run?
**A.** 18.3%

**Q.** How did the activation turn out when CC1(O)CCCC2(C)C1CCC13CC(CO)C(CCC12)C3 (stereo not given) was run?
**A.** 0%

**Q.** O=C1NC(Cc2ccccc2)C(=O)N2CCCC12 (stereo not given) was tested. Which activation did it give?
**A.** -16.8%

**Q.** How did the activation turn out when CC1(c2nc3c(C(N)=O)cccc3[nH]2)CCCN1 (stereo not given) was run?
**A.** -1.43%

**Q.** CC1(C)CC2C(O)C3=C(CC(C)(O)C2C1)C(=O)OC3O (stereo not given) was tested. Which activation did it give?
**A.** 1.79%

**Q.** For CC12CCC(C(OC3OC(COC4OCC(O)(CO)C4O)C(O)C(O)C3O)C1)C(C)(C)O2 (stereo not given), which activation is on record?
**A.** -13.4%

**Q.** For CC1=C(CCC(C)CC(=O)O)[C@@]2(C)CCCC(C)(C)C2CC1=O (stereo not given in full), which activation is on record?
**A.** -29.5%

**Q.** CCCC1=CC2=C(CO1)C(=O)C(C)(OC(=O)c1c(C)cc(OC)cc1O)C(O)C2 (stereo not given) was tested. Which activation did it give?
**A.** -24.4%

**Q.** With CC(=O)O[C@@H](CO[C@@H]1O[C@H](CO)[C@H](O)[C@H](O)[C@H]1O)[C@]1(C)C=C2CC[C@@H]3C(C)(C)[C@@H](O)CC[C@@]3(C)[C@@H]2CC1 as the compound, how does the activation read?
**A.** 18.3%

**Q.** For O=C(OCC12OC1C=CC(OC(=O)c1ccccc1)C2O)c1ccccc1 (stereo not given), which activation is on record?
**A.** 10.7%

**Q.** With C=C1C(=O)O[C@@H]2[C@H]1CCC(C)=C1CCC(=O)O[C@]12C as the compound, how does the Potency read?
**A.** 12 µM (active)

**Q.** For CC(=O)c1cc2c(cc1O)OC(C)(C)C=C2, which activation is on record?
**A.** 14.3%

**Q.** How did the activation turn out when C=C(CCO)C(=O)OCC1OCC(OC(=O)C(=C)CCO[C@@H]2O[C@H](CO)[C@@H](O)[C@H](O)[C@H]2O)C(O)C1O (stereo not given in full) was run?
**A.** -8.4%

**Q.** COC(=O)CC[C@@H](C)[C@H]1CC[C@H]2[C@@H]3CC(=O)[C@H]4C[C@H](OC(C)=O)CC[C@]4(C)[C@H]3CC[C@]12C was tested. Which activation did it give?
**A.** -4.33%

**Q.** Which activation does the source give for C=CC[C@]12C[C@@H](OC)C(=O)C(OC)=C1O[C@@H](c1cc(OC)c3c(c1)OCO3)[C@@H]2C here?
**A.** -13.4%

**Q.** CC(C)=CCC[C@](C)(O[C@@H]1O[C@H](CO[C@@H]2OC[C@@H](O)[C@H](O)[C@H]2O)[C@@H](O)[C@H](O)[C@H]1O)[C@H]1CC[C@]2(C)[C@@H]1[C@H](O)C[C@@H]1[C@@]3(C)CC[C@H](O[C@@H]4O[C@H](CO)[C@@H](O)[C@H](O)[C@H]4O)C(C)(C)[C@@H]3CC[C@]12C was tested. Which activation did it give?
**A.** 6.33%

**Q.** C=C1CCC2[C@](C)(CCC[C@]2(C)C(=O)O)[C@H]1CC/C(C)=C/C(=O)OC (stereo not given in full) was tested. Which activation did it give?
**A.** 17.9%

**Q.** How did the activation turn out when C=C1C(=O)OC2C1C(O)CC1(C)C(O)CCC(C=O)C21 (stereo not given) was run?
**A.** 13.4%

**Q.** CC1C(=O)CC2C3CCC(C(=O)O)C12CC3(C)CO (stereo not given) was tested. Which activation did it give?
**A.** 9.92%

**Q.** C=C1C(=O)O[C@@H]2CC(C)=C([C@@H](C)CCCO)[C@@H](OC(=O)C(C)C)[C@H]12 was tested. Which activation did it give?
**A.** 14.3%

**Q.** O=C(OC[C@H]1O[C@H](O[C@H]2CO[C@H](CO)[C@@H](O)[C@@H]2O)[C@H](O)[C@@H](O)[C@H]1O)c1ccccc1 was tested. Which activation did it give?
**A.** -4.58%
